Experimental data reported in PubChem BioAssay.
Values joined by “and” are separate entries in the source; they are usually repeats but may differ in a detail not shown here. Identical values can stand only once. Active and inactive are the calls of the source.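 How the source made its calls, unless noted: active means inhibition at or above 50% relative to wild type and mutant plate controls; inactive means inhibition below 50%.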

Tests used:
[1] = reduction of polyQ htt aggregates in cells – imaging, exon1htt(103Q)mCFP cells, high-content imaging, primary screen (AID 483;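 active means visual image review flags a hit and inhibition of aggregation exceeds 20%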;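 further: compound exposure lasted 3 days before fixation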;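 on nuclei count: percent of the per-plate median nuclei count of sample wells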); conditions: exon1htt(103Q)mCFP cell line, aggregate imaging, at 2 µM; inhibition of aggregation: stronger effect = higher value; nuclei count: measured here: cell count, toxicity
[2] = endothelial E-selectin expression blockers – imaging, HUVEC, immunofluorescence, MLSMR starter and 10KST1 sets, primary screen (AID 487;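 active means visually confirmed hit in the image check and inhibition above 20%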;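 on inhibition: signal is fraction of cell area covered by stained E-selectin grains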;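 on nuclei count: 100% = median nuclei count of all wells on the same plate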); conditions: HUVEC TNFalpha-induced E-selectin immunofluorescence imaging, at 2 µM; inhibition: stronger effect = higher value; nuclei count: measured here: cell number, toxicity
[3] = Primary imaging screen for DUSP6 inhibitors that restore phospho-Erk in transfected HeLa cells, chemical complementation (AID 609;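 active means compounds giving at least 50% inhibition in the cell-based MKP-3 phosphatase rescue imaging test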;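 on inhibition: phospho-Erk level distribution per well compared with pooled transfected vehicle control wells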); conditions: HeLa MKP-3 transfected, phospho-Erk imaging KS statistic, at 10 µM, cells stimulated with TPA for 15 min
[4] = target: Dual specificity protein phosphatase 6 (Homo sapiens) (UniProt Q16828); assay: as above; conditions: HeLa MKP-3 transfected, phospho-Erk imaging KS statistic; at 10 µM; stronger effect = higher value; cells stimulated with TPA for 15 min
Dual specificity protein phosphatase 6 (Homo sapiens), sequence (Q16828 whole entry, looked up): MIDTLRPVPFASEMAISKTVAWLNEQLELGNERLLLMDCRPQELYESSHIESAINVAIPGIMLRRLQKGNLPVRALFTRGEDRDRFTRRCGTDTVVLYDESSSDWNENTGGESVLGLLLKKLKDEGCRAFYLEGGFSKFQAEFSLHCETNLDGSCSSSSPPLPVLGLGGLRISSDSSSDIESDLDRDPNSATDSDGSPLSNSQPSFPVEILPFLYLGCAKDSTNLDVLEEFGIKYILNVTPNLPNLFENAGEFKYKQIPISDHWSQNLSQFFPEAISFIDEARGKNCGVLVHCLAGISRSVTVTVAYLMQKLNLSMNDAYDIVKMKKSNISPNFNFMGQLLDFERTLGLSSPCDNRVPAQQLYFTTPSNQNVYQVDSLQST

[5] = target: Voltage-gated potassium channel subunit beta-2 (Rattus norvegicus) (UniProt P62483); assay: inhibitors of rat Kvbeta2 reductase activity – biochemical, NADPH fluorescence, primary screen (AID 622;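 active means fluorescence slope higher than the sample average by over 3 SD, cut at about -0.22 in these data, passing the limit was not always enough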;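 further: slope of raw intensity against log time taken from 70 to 1610 s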); conditions: recombinant KvBeta, 4-cyanobenzaldehyde reduction, at 10 µM, stronger effect = higher value
Voltage-gated potassium channel subunit beta-2 (Rattus norvegicus), sequence (P62483 whole entry, looked up): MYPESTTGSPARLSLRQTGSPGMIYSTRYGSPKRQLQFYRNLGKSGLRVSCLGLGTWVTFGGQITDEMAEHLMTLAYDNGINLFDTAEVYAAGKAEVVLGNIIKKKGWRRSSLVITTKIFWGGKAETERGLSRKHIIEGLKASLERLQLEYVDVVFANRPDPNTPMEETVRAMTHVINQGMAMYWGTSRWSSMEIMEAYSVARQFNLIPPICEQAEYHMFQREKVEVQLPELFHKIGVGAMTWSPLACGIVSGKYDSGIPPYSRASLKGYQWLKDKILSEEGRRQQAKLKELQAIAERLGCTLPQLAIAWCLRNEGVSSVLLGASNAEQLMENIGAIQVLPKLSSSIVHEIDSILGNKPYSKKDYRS

[6] = target: Voltage-gated potassium channel subunit beta-2 (Rattus norvegicus) (UniProt P62483); assay: enhancers of rat Kvbeta2 NADPH turnover – biochemical, NADPH fluorescence, primary screen (AID 623;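 active means NADPH fluorescence slope more negative than the mean of all samples by about 3 SD, 99.7% confidence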;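 further: fluorescence intensity change per second fitted from 20 to 320 s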); conditions: Recombinant KvBeta, NADPH fluorescence decrease slope, 10 min; at 10 µM; stronger effect = lower value
[7] = target: Alpha-2C adrenergic receptor (Homo sapiens) (UniProt P18825); assay: compounds altering alpha2C-coupled GIRK flux – cell-based, HEK293 alpha2C/GIRK1/2, thallium flux, primary screen (AID 624;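 active means fluorescence slope after compound addition differing from the mean of all screened samples at 99.7% confidence, in either direction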;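 further: slope of fluorescence ratio to pre-addition baseline per second over 15 to 24 s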); conditions: thallium flux BTC fluorescence, at 10 µM, actives lie on both sides
Alpha-2C adrenergic receptor (Homo sapiens), sequence (P18825 whole entry, looked up): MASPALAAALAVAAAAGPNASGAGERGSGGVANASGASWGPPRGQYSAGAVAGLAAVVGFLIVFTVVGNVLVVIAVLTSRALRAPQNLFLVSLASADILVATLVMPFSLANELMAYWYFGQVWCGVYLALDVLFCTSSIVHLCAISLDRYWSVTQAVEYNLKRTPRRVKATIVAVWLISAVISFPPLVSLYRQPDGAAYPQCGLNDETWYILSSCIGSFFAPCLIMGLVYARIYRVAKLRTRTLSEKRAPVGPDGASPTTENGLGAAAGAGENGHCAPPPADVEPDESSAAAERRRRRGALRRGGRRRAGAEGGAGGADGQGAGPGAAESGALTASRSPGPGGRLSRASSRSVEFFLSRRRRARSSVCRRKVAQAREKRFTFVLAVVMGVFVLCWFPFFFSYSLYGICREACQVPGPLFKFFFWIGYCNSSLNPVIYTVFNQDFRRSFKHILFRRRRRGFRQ

[8] = inhibitors of larval lipid processing in zebrafish, primary screen, whole organism, PED6 fluorescence, gall bladder and intestine (AID 686;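 active means a full or partial loss of lipid-probe fluorescence in the fish gall bladder, intestine or both, judged by eye; inactive means no fluorescence loss, or compound toxic to the fish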;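 further: larvae 5 to 7 days old with five fish per well; signal comes from phospholipase A2 cleavage of quenched PED6 carried via bile; overnight exposure to compound and PED6 before scoring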); conditions: Zebrafish larvae PED6 lipid processing, fluorescence scoring; screened at 20 µM (by protocol)
[9] = loss of swimming-algae plug formation – whole organism, Chlamydomonas reinhardtii, WT vs cilia-less mutant, absorbance, 96-well, primary screen (AID 463189); conditions: Chlamydomonas reinhardtii gravitaxis, OD600 absorbance, 2 days; at 10 µM; stronger effect = higher value;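 further: 0% = wild type cc124 cells in DMSO and 100% = ciliumless bld1 mutant cells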
[10] = blockers of RIG-like receptor reporter activation – cell-based, Sendai virus stimulus, luciferase, 10K MLSCN set, TLR/RLR signaling modifier project, primary screen (AID 602276;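 active means inhibition at or above 50% at 10 µM; inactive means inhibition below 50%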;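 further: firefly luciferase from ISG56 promoter only with Renilla not read in this screen; 0% = Sendai virus plus DMSO and 100% = medium plus DMSO without virus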); conditions: HEK293 RL24 IRF3 luciferase reporter, at 10 µM, stronger effect = higher value
[11] = TLR3 IRF3 reporter activation blockers – cell-based, poly I:C stimulus, luciferase, 10K MLSCN set, primary screen (AID 602277;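 active means inhibition of the reporter signal at or above 50%; inactive means inhibition below 50%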); conditions: HEK293-TLR3 RL24 IRF3 luciferase reporter, at 10 µM, stronger effect = higher value
[12] = target: Muscarinic acetylcholine receptor M4 (Homo sapiens) (UniProt P08173); assay: M4-linked GIRK flux change, two-sided – cell-based, HEK293 M4/GIRK, thallium flux, BTC-AM, M4 allosteric agonist project, primary screen (AID 625;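 active means fluorescence slope after compound addition differing from the mean of all tested samples at 99.7% confidence, mostly higher but some lower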;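 further: thallium influx through GIRK channels coupled to M4 in HEK293 cells with BTC-AM dye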); conditions: at 10 µM, actives lie on both sides
Muscarinic acetylcholine receptor M4 (Homo sapiens), sequence (P08173 whole entry, looked up): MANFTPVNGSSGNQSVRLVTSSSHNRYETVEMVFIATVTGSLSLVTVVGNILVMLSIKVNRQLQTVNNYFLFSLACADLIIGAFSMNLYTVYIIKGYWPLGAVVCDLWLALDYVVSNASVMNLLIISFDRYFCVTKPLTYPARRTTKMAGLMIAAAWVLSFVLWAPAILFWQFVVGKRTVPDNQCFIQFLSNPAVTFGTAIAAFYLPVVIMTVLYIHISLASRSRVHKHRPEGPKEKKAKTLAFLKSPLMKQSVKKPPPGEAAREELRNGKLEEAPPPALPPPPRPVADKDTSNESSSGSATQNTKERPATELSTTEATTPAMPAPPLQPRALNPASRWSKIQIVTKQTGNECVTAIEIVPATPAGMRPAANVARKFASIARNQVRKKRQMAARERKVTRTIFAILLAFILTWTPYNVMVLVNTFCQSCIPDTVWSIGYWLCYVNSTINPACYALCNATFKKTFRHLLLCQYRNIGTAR

[13] = measured here: cell density z-score
[14] = measured here: nuclear c-Myc green intensity z-score
[15] = measured here: nuclear pErk red intensity z-score, stronger effect = higher value

Structure (SMILES)	inhibition of aggregation [1]	nuclei count [1]	inhibition [2]	nuclei count [2]	z-score [3, 13]	z-score [3, 14]	z-score [3, 15]	inhibition [4]	fluorescence slope [5]	NADPH fluorescence slope [6]	slope [7]	outcome [8]	inhibition [9]	inhibition [10]	inhibition [11]	fluorescence slope [12]
Oc1c(I)cc(Cl)c2cccnc12	-1.7% (inactive)	76.8%	-52% (inactive)	108%	-0.367	0.593	-0.324	23.4% (inactive)	-0.459 (inactive)	-3.6e-05 (inactive)	0.00439 (inactive)	inactive	-0.595% (inactive)	0.651% (inactive)	31.6% (inactive)	
COC(=O)c1ccc(N2C(=O)CC(N3CCN(C(=O)c4ccco4)CC3)C2=O)cc1 (stereo not drawn)	0.2% (inactive)	103%	-195% (inactive)	104%	0.106	-0.422	-0.968	8.31% (inactive)	-0.527 (inactive)	-5.8e-05 (inactive)		inactive	1.38% (inactive)	6.43% (inactive)	18.5% (inactive)	0.00534 (inactive)
CCc1cccc2c3c([nH]c12)C(CC)(CC(=O)O)OCC3 (stereo not drawn)	3.6% (inactive)	111%	-122% (inactive)	126%	-0.0395	0.0959	-0.905	-0.493% (inactive)	-0.442 (inactive)	-6.2e-05 (inactive)	0.00464 (inactive)	inactive	-6.89% (inactive) and 27.4% (inactive)	10.1% (inactive)	33.6% (inactive)	
O=c1[nH]c(=O)n([C@H]2C[C@H](O)[C@@H](CO)O2)cc1F	-11.9% (inactive)	10.3%	-47% (inactive)	116%	0.0804	0.765	-0.71	3.59% (inactive)	-0.533 (inactive)	-5.3e-05 (inactive)	0.00542 (inactive)	inactive	-13.9% (inactive)	-38.5% (inactive)	15.4% (inactive)	
CCC(=O)O[C@]1(C(=O)CCl)[C@@H](C)C[C@H]2[C@@H]3CCC4=CC(=O)C=C[C@]4(C)[C@@]3(F)[C@@H](O)C[C@@]21C	-20.8% (inactive)	56.7%	-5.8% (inactive)	116%	-0.246	0.687	0.17	3.45% (inactive)	-0.528 (inactive)	-3.3e-05 (inactive)	0.00421 (inactive)	inactive	18.1% (inactive)	-10.2% (inactive)	-4.89% (inactive)	
CCOc1ccc2nc(S(N)(=O)=O)sc2c1	-4.8% (inactive)	112%	-20.9% (inactive)	127%	1.44	0.726	-0.916	21.2% (inactive)	-0.485 (inactive)	-5.5e-05 (inactive)	0.00518 (inactive)	inactive	31% (inactive)	3.12% (inactive)	-17% (inactive)	
CC(C)C[C@H]1C(=O)N2CCC[C@H]2[C@]2(O)O[C@](NC(=O)[C@@H]3C=C4c5cccc6[nH]c(Br)c(c56)CC4N(C)C3)(C(C)C)C(=O)N12 (stereo partly drawn)	-4% (inactive)	96.5%	-74.8% (inactive)	122%	-0.747	-0.999	0.764	5.42% (inactive)	-0.523 (inactive)	8.6e-06 (inactive)	0.00416 (inactive)	inactive	-11.5% (inactive)	7.85% (inactive)	5.12% (inactive)	
CC(=O)OCC(=O)[C@@]1(O)CC[C@H]2[C@@H]3CCC4=CC(=O)C=C[C@]4(C)[C@H]3[C@@H](O)C[C@@]21C	-0.6% (inactive)	67.7%	-93.5% (inactive)	130%	-0.00243	0.765	-0.773	9.37% (inactive)	-0.506 (inactive)	4.9e-06 (inactive)	0.00476 (inactive)	inactive	24.9% (inactive)	-13.7% (inactive)	-1.49% (inactive)	
COc1cc(C2Oc3cc(C4Oc5cc(O)cc(O)c5C(=O)C4O)ccc3OC2CO)ccc1O (stereo not drawn)	15.4% (inactive)	94.5%	-86.6% (inactive)	118%	-0.357	0.711	-0.479	-8.38% (inactive)	-0.479 (inactive)	1.9e-05 (inactive)	0.00477 (inactive)	inactive	-8.52% (inactive)	-16.8% (inactive)	-16.2% (inactive)	
Cc1cccc(Nc2ccccc2C(=O)O)c1C	-13.5% (inactive)	100%	-91.2% (inactive)	118%	-1.12	0.675	-0.849	19% (inactive)	-0.511 (inactive)	-5.8e-05 (inactive)	0.00454 (inactive)	inactive	25.5% (inactive)	8.41% (inactive)	14% (inactive)	
Nc1ccc(C(=O)O)c(O)c1	3.1% (inactive) and 6.7% (inactive)	99.9% and 81.7%	-66.9% (inactive) and -44% (inactive)	121% and 120%	0.96 and 0.975	-0.574 and 0.166	0.314 and -1.51	3.59% (inactive) and 13.3% (inactive)	-0.483 (inactive) and -0.504 (inactive)	-1.6e-05 (inactive) and -1e-05 (inactive)	0.00463 (inactive) and 0.00637 (inactive)	inactive	-10.5% (inactive) and -2.41% (inactive)	5.21% (inactive) and 16.9% (inactive)	9.44% (inactive) and 29.7% (inactive)	
CC1(C)S[C@@H]2[C@H](NC(=O)Cc3ccccc3)C(=O)N2[C@H]1C(=O)O	9.3% (inactive)	68.8%	-6% (inactive)	104%	1.44	-1.24	-1.04	5.79% (inactive)	-0.496 (inactive)	-5.4e-05 (inactive)	0.00416 (inactive)	inactive	4.14% (inactive)	20.3% (inactive)	37.6% (inactive)	
C=CCNc1nc(C2(C)CC3(CC(C)(C)OC3=O)C(=O)O2)cs1 (stereo not drawn)			-142% (inactive)	155%	0.249	-0.125	-1.68	-2.07% (inactive)	-0.315 (inactive)	-1.4e-05 (inactive)		inactive	6.21% (inactive)			0.0082 (inactive)
CC(=O)Oc1oc(-c2ccccc2)nc1/C=N/c1ccccn1			-20.4% (inactive)	147%	-0.443	1.34	0.905	7.48% (inactive)	-0.383 (inactive)	-5.8e-05 (inactive)		inactive	-3.91% (inactive)			0.00577 (inactive)
NC(N)=Nc1nc(CSCC/C(N)=N/S(N)(=O)=O)cs1	0.8% (inactive)	101%	-48.3% (inactive)	116%	-1.28	1.78	-1.37	16.8% (inactive)			0.00523 (inactive)	inactive	2.23% (inactive) and -8.71% (inactive)	13.5% (inactive)	42.5% (inactive)	
NC(=O)c1ccccc1OCCOCCOCCOc1ccccc1C(N)=O			-40% (inactive)	141%	0.988	0.573	-0.494	3.66% (inactive)	-0.379 (inactive)	-3.2e-05 (inactive)		inactive	21.6% (inactive)			0.00555 (inactive)
CC(C)(C#N)C(C)(C)c1nn[nH]n1			-15.5% (inactive)	72.6%	1.29	-0.296	-0.013	13.2% (inactive)	-0.468 (inactive)	-2.9e-05 (inactive)		inactive	20% (inactive)			0.00499 (inactive)
CN(CCOC(=O)c1cccc(Br)c1)C(C)(C)C			-47% (inactive)	134%	-0.456	0.868	2.16	7.48% (inactive)	-0.405 (inactive)	-4e-05 (inactive)		inactive	30.2% (inactive)			0.00522 (inactive)
CC1(c2cnc(Nc3ccccc3)s2)CCC(=O)O1 (stereo not drawn)			-192% (inactive)	138%	0.619	-0.905	-1.23	24.7% (inactive)	-0.359 (inactive)	1.9e-06 (inactive)		active; weak signal in gallbladder only	9.89% (inactive)			0.00609 (inactive)
CC[C@H]1CN2CCc3cc(OC)c(OC)cc3[C@@H]2C[C@@H]1C[C@H]1NCCc2cc(OC)c(OC)cc21			103% (active)	103%	0.501	-0.649	0.619	11.3% (inactive)	-0.553 (inactive)	-3.6e-05 (inactive)	0.00425 (inactive)	inactive	69.7% (active) and 130% (active)	-28.7% (inactive)	103% (active)	
CCC(=O)Oc1oc(-c2ccccc2)nc1C=Nc1ccccc1OC			-41.7% (inactive)	161%	0.687	0.248	1.48	9.39% (inactive)	-0.381 (inactive)	-4.4e-05 (inactive)		inactive	10.5% (inactive)			0.00681 (inactive)
CCOC(=O)C(OC(=O)c1sc(=S)n(C)c1C)C(C)=O (stereo not drawn)			-34.4% (inactive)	86.4%	0.548	-0.227	-0.266	7.48% (inactive)	-0.553 (inactive)	-3.9e-05 (inactive)		inactive	63.7% (active)			0.00794 (inactive)
Oc1oc(-c2ccccc2)nc1C=NCc1ccncc1			5.8% (inactive)	104%	0.0106	-0.425	0.0699	13.2% (inactive)	-0.353 (inactive)	7.6e-07 (inactive)		inactive	-10.3% (inactive)			0.00715 (inactive)
COc1ccc([C@@H]2Sc3ccccc3N(CCN(C)C)C(=O)[C@@H]2OC(C)=O)cc1			-27.1% (inactive)	104%	0.794	-1.47	0.473	-4.44% (inactive)	-0.507 (inactive)	-7.4e-05 (inactive)	0.00609 (inactive)	inactive	4.06% (inactive) and -15.6% (inactive)	16.3% (inactive)	35.5% (inactive)	
